Most compounds without a hit are left out; they make up all but 3.8% or so of the library.
Nrf2 inh: inhibitors of Nrf2 signaling; A549 ARE-Fluc reporter, luciferase luminescence, 18-24 h; Potency, µM (series often up to 46 µM), most hits filed as inhibitors; hit rate 2.1% among 360,000; AID 504444; also: nearly all actives have a fitted effect of over 60% in size
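In this cell-based qHTS, ARE-driven firefly luciferase in A549 cells reports Nrf2 activity; the luminescent signal after BugLite lysis is the measured value, with a prior CellTiter-Fluor read for cell health.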
Nrf2 ARE act: activates Nrf2 signaling. AREc32 ARE-luciferase reporter (MCF7-derived line), luminescence, 24 h. Potency, µM (titrated, usually from 46.1 µM), actives largely listed as activators. hit rate 0.31% among 410,000. AID 624171; also: nearly all actives have a fitted effect of over 65% in size
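Steps: seed AREc32_Fluc cells (1000/well, 5% FBS OPTI-MEM); incubate overnight at 37 deg C; add 23 nL compound; incubate 24 hr; add Steady-Glo; hold 30 min RT; read luminescence.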
mIDH1 inhibitor: inhibitors of human mutant IDH1 R132H; O75874; IDH1-R132H enzyme, NADPH consumption, diaphorase/resazurin fluorescence; Potency, µM (highest dose often 76.6 µM), hits mostly inhibitors; hit rate 0.093% among 390,000; AID 602179; also: nearly all actives have a fitted effect of over 65% in size
Target sequence (O75874 whole entry R132H, stated change not applied): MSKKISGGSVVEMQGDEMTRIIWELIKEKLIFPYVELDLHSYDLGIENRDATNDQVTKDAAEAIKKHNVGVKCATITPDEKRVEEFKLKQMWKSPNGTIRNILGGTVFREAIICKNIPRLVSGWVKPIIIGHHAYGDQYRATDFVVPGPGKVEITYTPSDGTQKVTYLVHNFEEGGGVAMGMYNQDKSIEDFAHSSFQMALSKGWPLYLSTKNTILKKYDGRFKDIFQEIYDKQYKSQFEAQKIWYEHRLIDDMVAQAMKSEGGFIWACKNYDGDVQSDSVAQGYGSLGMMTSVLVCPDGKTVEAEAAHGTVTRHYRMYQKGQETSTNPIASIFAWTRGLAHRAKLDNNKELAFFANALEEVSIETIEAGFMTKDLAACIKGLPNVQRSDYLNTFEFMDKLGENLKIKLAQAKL
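IDH1-R132H (0.5 ug/mL dispensed) in pH 7.5 Tris buffer was preincubated 30 min with compound, then given a substrate mix of 0.016 mM NADPH and 2 mM alpha-KG for 80 min at room temperature; remaining NADPH was read by diaphorase/resazurin fluorescence.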
ELG1 repair inh: blocks ELG1-dependent DNA repair in HEK293T cells. HEK293T ELG1-luciferase reporter, luminescence, 16 h; DNA damage induced by 5-fluorouridine. Potency, µM (doses to about 46.1 µM), usual class: inhibitors. hit rate 2.3% among 330,000. AID 504467; also: nearly all actives have a fitted effect of over 55% in size
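DMSO vehicle served as the neutral condition. Each well held 2,000 cells given 5-fluorouridine plus compound; after 16 hr at 37 °C/5% CO2, ONE-Glo was added and luciferase measured 30 min later.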
A549 tox: A549 cytotoxicity, counter-screen for Nrf2 inhibitors; AID 504648; hit rate 0.16% among 390,000; Potency, µM (series often up to 46 µM), most hits filed as inhibitors; A549 ARE-Fluc cells, CellTiter-Fluor viability, 18-24 h
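A549 ARE_Fluc cells in 5% FBS OPTI-MEM were exposed to compounds in concentration-response for 18-24 h at 37 deg C. Viability was read by CellTiter-Fluor fluorescence (Ex 405/Em 525) after 30 min, before the luciferase read.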
Hits are given with their value; 0 = inactive; ? = inconclusive; - = not tested or not shown. Calls follow the shape of the dose curve; as a rule, active = well fitted curve in the direction sought with a large enough effect; inconclusive = small, poorly fitted or top-dose-only effect, or another doubt; inactive = no such curve, though single readings can be large; an effect the other way counts as inactive or inconclusive.

SMILES	Nrf2 inh	Nrf2 ARE act	mIDH1 inhibitor	ELG1 repair inh	A549 tox
O=S(=O)(c1cc(-c2nnc(-c3ccc(Br)cc3)o2)ccc1Br)N1CCCCCC1	-	0	0	21µM	0
Cc1ncc(CO)c(/C=N/NC(=O)c2cc3c(s2)CCCC3)c1O	23.1µM	0	0	3.26µM	0
O=C(Nc1ccc(F)cc1)c1ccc(S(=O)(=O)N2CCOCC2)o1	0	0	0	16µM	0
Cn1c(SCC(=O)Nc2ccc3nc(SCC(=O)N4CCCC4)sc3c2)nnc1-c1ccccc1	?	0	0	20.6µM	0
Cc1ccccc1-n1nc(C(=O)c2cccs2)cc(-c2nc3ccccc3[nH]2)c1=N	0	0	0	13µM	?
O=C(c1ccccc1)c1ccc2nc(-c3ccc(NC(=O)c4ccccc4F)cc3)[nH]c2c1	10.3µM	0	0	0	?
O=S(Cc1ccccc1)Cc1ccccc1	0	0	0	-	0
CCOC(=O)c1cnc2ccc(C(=O)OC)cc2c1Nc1ccc(OCc2ccccc2Cl)cc1	0	0	0	-	0
O=C(c1ccc(Cl)c([N+](=O)[O-])c1)N1CCN(c2ccccn2)CC1	0	0	0	0	0
COc1ccc(CCn2c3c(c(=O)[nH]c2=S)CN(c2ccccc2)CN3)cc1OC	0	-	-	-	0
CCOC(=O)c1sc(NC(=O)c2ccccc2)cc1C	0	0	0	?	-
O=C1CN(C(=O)CSc2nnnn2C2CC2)c2ccccc2N1	0	0	0	0	0
COc1ccc(C2C=C(c3ccccc3)Nc3nc(NS(=O)(=O)c4ccc(C)cc4)nn32)cc1 (stereo not given)	18µM	0	0	-	0
Cn1nc(C(=O)Nc2ccc(Br)cc2)cc1C(=O)Nc1ccc(Br)cc1	0	0	0	0	0
COc1ccc(NC(=O)CCCOc2ccc(C)cc2)cc1S(=O)(=O)N1CCCCC1	-	0	0	-	-
Cc1ccc(N=Nc2ccc3ccccc3c2O)cc1	?	?	0	?	?
S=C1SCN(Cc2cccnc2)CN1Cc1cccnc1	?	?	0	23µM	?
COc1ccc(-c2nc(N3CCN(S(=O)(=O)c4ccc(F)cc4)CC3)c3ccccc3n2)cc1	0	-	-	-	0
CCN(CC)S(=O)(=O)c1ccc(C)c(NC(=S)Nc2cccc(S(=O)(=O)N3CCCCCC3)c2)c1	23.1µM	0	0	0	0
COc1ccc(N(Cc2cccs2)C(=O)COc2cc(C)c(Cl)c(C)c2)cc1	?	0	0	-	0
COc1ccc(C2Nc3ccccc3C(=O)N2Cc2ccc(C(C)(C)C)cc2)cc1COc1ccc(NC(C)=O)cc1 (stereo not given)	18.4µM	-	-	-	0
Clc1ccc2c(N/N=C/c3ccccc3Br)ccnc2c1	10.3µM	0	0	0	?
COc1ccc(-c2c[n+](CC(=O)c3cccs3)c3n2CCC3)cc1	0	0	0	23µM	0
CCc1ccccc1NC(=O)CCNS(=O)(=O)c1ccc2c(c1)CCCC(=O)N2	0	0	0	-	0
O=C(Cn1cc(S(=O)(=O)Cc2ccc(F)cc2)c2ccccc21)NCCc1ccccc1	0	0	0	-	0
SMILES	Nrf2 inh	Nrf2 ARE act	mIDH1 inhibitor	ELG1 repair inh	A549 tox
CCN(CC)S(=O)(=O)c1ccc(N2CCOCC2)c(NC(=O)c2cc(C)cc(C)c2)c1	0	0	0	8.2µM	0
O=C(NNC(=O)c1sc2cccc(Cl)c2c1Cl)NC1CCCCC1	9.2µM	0	0	0	0
CC1(C)CC(=O)C=C(C(=O)N2CCCC(C(=O)c3cc(F)ccc3F)C2)O1 (stereo not given)	-	0	0	-	-
O=C(O)c1cccc2c1C(=O)c1ccccc1-2	0	0	0	0	0
O=C(NNC(=O)C12CC3CC(CC(C3)C1)C2)c1ccccn1	20.6µM	?	0	?	?
Oc1ccc(CN2CCc3ccccc3C2)c2cccnc12	5.8µM	0	0	-	-
CCCN1CCc2c(sc(NC(=O)c3ccc(S(=O)(=O)N(C)c4ccccc4)cc3)c2C(=O)NC)C1	0	0	0	23µM	?
